Assay results from PubChem BioAssay (NCATS).
A number with no mark means an inactive call. Inconclusive results are not listed. Activity calls are given as the source filed them. Calls follow the shape of the dose curve; as a rule, active = well fitted curve in the direction sought with a large enough effect; inconclusive = small, poorly fitted or top-dose-only effect, or another doubt; inactive = no such curve, though single readings can be large; an effect the other way counts as inactive or inconclusive.

Tested on: not listed separately
Test: qHTS to identify inhibitors of the type 1 interferon - major histocompatibility complex class I in skeletal muscle: primary screen against the NCATS Mechanism Interrogation Plate v5.0 (MIPE) Libary (AID 1347411); also: nearly all actives have a fitted effect of over 65% in size; also: potency is read from the fitted curve at half-maximal effect;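 as to activity change, negative = inhibition: plate controls were vehicle for no effect and reference inhibitor for full effect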
Conditions: iHSKM cells + IFN-b, HiBiT-tagged MHC-I luminescence, 24 h; series mostly up to 45.8 µM; activity change, negative = inhibition: at the top concentration
Outline: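 Luminescence from HiBiT-tagged endogenous HLA-B*08:01 served as the MHC class I read-out. CRISPR-engineered C25cl48 human myoblasts received 4.0 ng/ml IFN-beta plus compound for 24 hrs, with an 11-point, 1:3 series topping at 46 uM final.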

Going from Clc1ccc(C(Cn2ccnc2)OCc2ccsc2Cl)c(Cl)c1 (stereo not given) to O=C(NOCC1CC1)c1ccc(F)c(F)c1Nc1ccc(I)cc1Cl, the “activity change, negative = inhibition” value falls from -15% to -25.8%.

Going from COc1cc2c(N3CCN(C(=O)Nc4ccc(OC(C)C)cc4)CC3)ncnc2cc1OCCCN1CCCCC1 to CCOc1cc(CC(=O)N[C@@H](CC(C)C)c2ccccc2N2CCCCC2)ccc1C(=O)O, the “activity change, negative = inhibition” value falls from -12.4% to -19.7%.

Going from CCOC(=O)C1=C[C@@H](OC(CC)CC)[C@H](NC(C)=O)[C@@H](N)C1 to CC(=O)O[C@H]1C(=O)[C@@]2(C)C([C@H](OC(=O)c3ccccc3)[C@]3(O)C[C@H](OC(=O)[C@H](O)[C@@H](NC(=O)c4ccccc4)c4ccccc4)C(C)=C1C3(C)C)[C@]1(OC(C)=O)CO[C@@H]1C[C@@H]2O (stereo not given in full), the “activity change, negative = inhibition” value falls from 4.73% to -56.6%.

First: Nc1nc(Cl)nc2c1ncn2[C@H]1C[C@H](O)[C@@H](CO)O1
Second: Nc1ccn([C@@H]2O[C@H](CO)[C@@H](O)C2O)c(=O)n1 (stereo not given in full)
The “activity change, negative = inhibition” value of the first is lower: -13.5% for the first, -4.75% for the second.

Going from CC1(C)CCC(C)(C)c2cc(NC(=O)c3ccc(C(=O)O)cc3)ccc21 to C[C@H](Cc1ccc(O)c(O)c1)[C@@H](C)Cc1ccc(O)c(O)c1, the “activity change, negative = inhibition” value falls from -17.1% to -27.4%.

Going from O=c1oc2cc(O)ccc2s1 to COc1ccc(C2(C#N)CCC(C(=O)O)CC2)cc1OC1CCCC1 (stereo not given), the “activity change, negative = inhibition” value falls from 18.1% to 4.33%.

In the case of C[Se]CCC(N)C(=O)O (stereo not given), the “activity change, negative = inhibition” value is reported as -4.21% [at 91.7 µM].

For O=C1c2ccccc2-c2n[nH]c3cccc1c23, the Potency was 16.5 µM (active).
In the case of CN(C)c1ccc2nc3ccc(=[N+](C)C)cc-3sc2c1, the Potency is reported as 18.6 µM (active).

Compared with CC(C)(S)[C@@H](N)C(=O)O, O=P(O)(O)C(O)(Cn1ccnc1)P(=O)(O)O is higher in activity change, negative = inhibition: -26.4% [at 5.1 µM] for the first, 2.74% [at 5.1 µM] for the second.

With CCCCCCCCCCCCCCCCCCCCCCO the “activity change, negative = inhibition” value was 6.7% [at 15.5 µM].

Biological target: Protein phosphatase 1D (Homo sapiens) (UniProt O15297)
Test: RapidFire Mass Spectrometry qHTS Assay for Modulators of WT P53-Induced Phosphatase 1 (WIP1) (AID 1347424);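 also: amount of dephosphorylated VEPPL-S-QETFS peptide product formed by WIP1; plate controls were DMSO wells for no effect and GSK830371 inhibitor control at 10 µM for full effect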
Conditions: WIP1 dephosphorylation of phosphopeptide, RapidFire MS; series mostly up to 63 µM; activity change, negative = inhibition: at the top concentration
Outline: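 WIP1 (10 nM final) was preincubated 1 h at room temperature with compounds in Tris-HCl pH 7.5, 30 mM MgCl2, TCEP, EGTA, BSA; 2 uM VEPPL-pS-QETFS phosphopeptide was added for 5 min, quenched with formic acid, and dephosphorylated product quantified by RapidFire MS.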

Protein phosphatase 1D (Homo sapiens), sequence (O15297 whole entry, looked up): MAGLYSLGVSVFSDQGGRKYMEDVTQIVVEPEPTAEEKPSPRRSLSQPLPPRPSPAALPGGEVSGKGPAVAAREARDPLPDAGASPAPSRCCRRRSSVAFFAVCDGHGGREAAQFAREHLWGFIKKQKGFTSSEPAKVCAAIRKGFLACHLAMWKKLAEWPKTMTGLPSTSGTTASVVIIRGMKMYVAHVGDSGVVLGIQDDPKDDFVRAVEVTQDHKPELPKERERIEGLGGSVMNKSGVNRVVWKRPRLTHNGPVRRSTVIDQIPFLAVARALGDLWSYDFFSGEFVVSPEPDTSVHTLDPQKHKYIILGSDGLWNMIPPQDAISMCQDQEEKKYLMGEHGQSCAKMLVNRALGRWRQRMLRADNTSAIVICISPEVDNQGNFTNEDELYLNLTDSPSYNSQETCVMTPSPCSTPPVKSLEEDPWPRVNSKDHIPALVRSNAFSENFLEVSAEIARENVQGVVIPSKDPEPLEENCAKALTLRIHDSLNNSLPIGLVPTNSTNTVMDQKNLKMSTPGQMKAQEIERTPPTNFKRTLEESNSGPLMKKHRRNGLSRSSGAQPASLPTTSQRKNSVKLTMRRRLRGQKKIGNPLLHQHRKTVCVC

Going from Cc1ccc(NC(=O)c2ccc(CN3CCN(C)CC3)cc2)cc1Nc1nccc(-c2cccnc2)n1 to Cc1ccc(Nc2nccc(N(C)c3ccc4c(C)n(C)nc4c3)n2)cc1S(N)(=O)=O, the “activity change, negative = inhibition” value rises from 0% to 11.7%.

Going from Clc1ccc(C(Cn2ccnc2)OCc2ccsc2Cl)c(Cl)c1 (stereo not given) to COc1cc(C(C)=O)ccc1OCCCN1CCC(c2noc3cc(F)ccc23)CC1, the “activity change, negative = inhibition” value rises from 23.9% to 26.3%.

First: CC[C@]1(O)C[C@H]2CN(CCc3c([nH]c4ccccc34)[C@@](C(=O)OC)(c3cc4c(cc3OC)N(C=O)[C@H]3[C@@](O)(C(=O)OC)[C@H](OC(C)=O)[C@]5(CC)C=CCN6CC[C@]43[C@@H]65)C2)C1
Second: COC(=O)C1=C(C)NC(C)=C(C(=O)OCCCN2CCC(c3ccccc3)(c3ccccc3)CC2)C1c1cccc([N+](=O)[O-])c1 (stereo not given)
The “activity change, negative = inhibition” value of the first is higher: 40.8% for the first, 24.9% for the second.

First: COc1cc2c(N3CCN(C(=O)Nc4ccc(OC(C)C)cc4)CC3)ncnc2cc1OCCCN1CCCCC1
Second: COC(=O)C1=C(C)NC(C)=C(C(=O)OC(C)C)C1c1cccc2nonc12 (stereo not given)
The “activity change, negative = inhibition” value of the first is higher: 15.2% for the first, -5.69% for the second.

First: O=C(NOCC1CC1)c1ccc(F)c(F)c1Nc1ccc(I)cc1Cl
Second: CC(=O)Nc1ccc(O)cc1
The “activity change, negative = inhibition” value of the first is higher: -17.1% for the first, -18.2% for the second.

For CN1C(C(=O)Nc2ccccn2)=C(O)c2sccc2S1(=O)=O, the “activity change, negative = inhibition” value was 20.9%.

In the case of CCN(CC)C(=S)SSC(=S)N(CC)CC, the Potency is reported as “inactive”.

Biological target: Protein phosphatase 1D (Homo sapiens) (UniProt O15297)
Test: Rhodamine-PBP qHTS Assay for Modulators of WT P53-Induced Phosphatase 1 (WIP1) (AID 1347425); also: % of control where 0% means no effect
Conditions: recombinant WIP1, Rhodamine-PBP phosphate fluorescence, real-time; series mostly up to 57.5 µM; activity change, negative = inhibition: at the top concentration
Outline: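 The read-out is the change in Rhodamine-PBP fluorescence (f1 - f0, ex 525/em 598 nm) as Pi is released, read each minute for 11 min. Final reaction: 5 nM WIP1, 10 uM phosphopeptide VEPPL-pS-QETFS, 10 uM Rh-PBP, 50 mM Tris-HCl pH 7.5, 30 mM MgCl2. Compound was preincubated with enzyme for 1 hour at room temperature.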

First: Cc1ccc(NC(=O)c2ccc(CN3CCN(C)CC3)cc2)cc1Nc1nccc(-c2cccnc2)n1
Second: Cc1ccc(Nc2nccc(N(C)c3ccc4c(C)n(C)nc4c3)n2)cc1S(N)(=O)=O
The “activity change, negative = inhibition” value of the first is higher: 18% for the first, 15.4% for the second.

Going from Clc1ccc(C(Cn2ccnc2)OCc2ccsc2Cl)c(Cl)c1 (stereo not given) to COc1cc(C(C)=O)ccc1OCCCN1CCC(c2noc3cc(F)ccc23)CC1, the “activity change, negative = inhibition” value rises from -3.09% to 18.5%.

Compared with CC[C@]1(O)C[C@H]2CN(CCc3c([nH]c4ccccc34)[C@@](C(=O)OC)(c3cc4c(cc3OC)N(C=O)[C@H]3[C@@](O)(C(=O)OC)[C@H](OC(C)=O)[C@]5(CC)C=CCN6CC[C@]43[C@@H]65)C2)C1, COC(=O)C1=C(C)NC(C)=C(C(=O)OCCCN2CCC(c3ccccc3)(c3ccccc3)CC2)C1c1cccc([N+](=O)[O-])c1 (stereo not given) is lower in “activity change, negative = inhibition” value: 25.1% for the first, 23.8% for the second.

Going from COc1cc2c(N3CCN(C(=O)Nc4ccc(OC(C)C)cc4)CC3)ncnc2cc1OCCCN1CCCCC1 to COC(=O)C1=C(C)NC(C)=C(C(=O)OC(C)C)C1c1cccc2nonc12 (stereo not given), the “activity change, negative = inhibition” value falls from 23.7% to -23.6%.

Going from CN1C(C(=O)Nc2ccccn2)=C(O)c2sccc2S1(=O)=O to CC(=O)Nc1ccc(O)cc1, the “activity change, negative = inhibition” value falls from 6.26% to -4.49%.

With CCN(CC)C(=S)SSC(=S)N(CC)CC the outcome was “inactive”.

Tested on: not listed separately
Test: Validation qHTS assay for inhibitors of Activation Induced Cytidine Deaminase (AID): UDG Counterscreen signal (AID 1347427); also: 0% is about no effect
Conditions: biochemical UDG counterscreen, fluorescence signal; series mostly up to 115 µM; activity, negative = inhibition: at the top concentration
Outline: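 Counterscreen read of UDG activity (2 U/mL, 4/3x) in the FRET deamination format with AID (1 uM, 4/3x), DJC20/DJC23 substrates (250 nM, 4x), 4 h at room temperature. NaOH stop, fluorescence at 560 ex/665 em.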

First: O=c1ccc2ccc(O)c(O)c2o1
Second: O=C(CCc1ccc(O)cc1)c1c(O)cc(O)cc1O
The “activity, negative = inhibition” value of the first is higher: 11.1% for the first, 7.7% for the second.

First: O=C1NC(=O)C(c2ccccc2[N+](=O)[O-])=C1Nc1ccc(O)c(Cl)c1
Second: O=C1c2ccccc2-c2n[nH]c3cccc1c23
The “activity, negative = inhibition” value of the first is lower: -8.96% for the first, -2.05% for the second.

Going from NC(=NCc1ccccc1)NC(=O)c1nc(Cl)c(N)nc1N to Cc1cccc(C#Cc2ccccc2)n1, the “activity, negative = inhibition” value falls from 6.14% to 5.61%.

First: OC(CN1CCN(c2cccc(Cl)c2)CC1)C(c1ccccc1)c1ccccc1 (stereo not given)
Second: CC1(C)C(=O)N(CCN2CCC(C(=O)c3ccc(F)cc3)CC2)c2ccccc21
The “activity, negative = inhibition” value of the first is higher: 8.33% for the first, 3.32% for the second.

First: CN(C)CCCC1(c2ccc(F)cc2)OCc2cc(C#N)ccc21 (stereo not given)
Second: CC(C)c1ccc2c(c1)c(SC(C)(C)C)c(CC(C)(C)C(=O)O)n2Cc1ccc(Cl)cc1
The “activity, negative = inhibition” value of the first is higher: 2.86% for the first, 0.922% for the second.

Compared with NCCCCNCCCN, CCN(CC)C(=S)SSC(=S)N(CC)CC is lower in “activity, negative = inhibition” value: 12.8% for the first, 9.19% for the second.

First: Nc1ccn([C@@H]2O[C@H](CO)[C@@H](O)C2O)c(=O)n1 (stereo not given in full)
Second: CC(=O)O[C@H]1C(=O)[C@@]2(C)C([C@H](OC(=O)c3ccccc3)[C@]3(O)C[C@H](OC(=O)[C@H](O)[C@@H](NC(=O)c4ccccc4)c4ccccc4)C(C)=C1C3(C)C)[C@]1(OC(C)=O)CO[C@@H]1C[C@@H]2O (stereo not given in full)
The “activity, negative = inhibition” value of the first is lower: -3.43% for the first, 7.53% for the second.
